PubChem BioAssay (Tox21)
“And” between values parts separate entries of the source, which are not always exact repeats. Equal entries are not always repeated. Results filed as inconclusive are left out. A structure can be active in one record and inactive in another. The source made the active and inactive calls. Unless noted, calls come from the whole dose curve; as a rule, active = well fitted curve in the direction sought with a large enough effect in the repeat runs; inconclusive = weak or mixed curves; inactive = no such curve, though single readings can be large; an effect the other way counts as inactive or inconclusive.

What was measured:
[1] = qHTS assay to identify small molecule agonists of the peroxisome proliferator-activated receptor delta (PPARd) signaling pathway - cell viability counter screen (AID 743211); note: nearly all actives have a fitted effect of over 55% in size; note: potency is the fitted concentration of half-maximal effect
Procedure, shortened: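 qHTS cell viability: PPARd-bla HEK293H; 17 h cpd, 37C; CellTiter-Glo, luminescence at 30 min RT.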

[2] = qHTS assay to identify small molecule antagonists of the peroxisome proliferator-activated receptor delta (PPARd) signaling pathway - cell viability counter screen (AID 743213); note: nearly all actives have a fitted effect of over 50% in size; note: potency is the fitted concentration of half-maximal effect
Procedure, shortened: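 PPARd-bla HEK293H cells (3000/well) got compound plus 300 nM L165041 agonist for 17 h at 37 C. Viability in the same wells came from CellTiter-Glo luminescence after 30 min at room temperature.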

[3] = target: Bile acid receptor (Homo sapiens) (UniProt Q96RI1); assay: qHTS assay to identify small molecule antagonists of the farnesoid-X-receptor (FXR) signaling pathway (AID 743217; active = well fitted inhibition curve with a large enough effect in the signal ratio in the repeat runs, not every such curve was filed as active; the % refers to the signal ratio)
Procedure, shortened: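 Read-out: beta-lactamase FRET fluorescence (LiveBLAzer B/G substrate, 2 h, room temperature) in GeneBLAzer FXR-UAS-bla HEK 293T cells. Compounds were co-dosed with 50 uM chenodeoxycholic acid (final) and incubated 16 h at 37 °C.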

[4] = qHTS assay to identify small molecule agonists of the farnesoid-X-receptor (FXR) signaling pathway - cell viability counter screen (AID 743218); note: nearly all actives have a fitted effect of over 45% in size; note: potency is the fitted concentration of half-maximal effect
Procedure, shortened: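 Luminescence from CellTiter-Glo, read after 30 min at RT, reports viability of GeneBLAzer FXR-UAS-bla HEK 293T cells treated 16 h with compounds in the wells used for the beta-lactamase reporter.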

[5] = target: Bile acid receptor (Homo sapiens) (UniProt Q96RI1); assay: qHTS assay to identify small molecule agonists of the farnesoid-X-receptor (FXR) signaling pathway (AID 743220; active = well fitted activation curve with a large enough effect in the signal ratio in the repeat runs, not every such curve was filed as active; the % refers to the signal ratio)
Procedure, shortened: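 FXR-UAS-bla HEK 293T cells carrying a UAS-driven beta-lactamase reporter were plated for 5 h at 37C/5% CO2, then exposed to DMSO-dissolved Tox21 10K compounds for 16 h at 37C. A LiveBLAzer B/G FRET substrate was loaded for 2 h at room temperature before fluorescence reading.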

[6] = qHTS assay to identify small molecule antagonists of the farnesoid-X-receptor (FXR) signaling pathway - cell viability counter screen (AID 743221; active = well fitted cell-killing curve with a large enough effect in the repeat runs, not every such curve was filed as active; note: nearly all actives have a fitted effect of over 50% in size; note: potency is the fitted concentration of half-maximal effect)
Procedure, shortened: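 After a 5 h settling period, FXR-bla HEK 293T cells receive compound and chenodeoxycholic acid (50 uM final) and incubate 16 h at 37 C; CellTiter-Glo luminescence, read after 30 min at room temperature, reports cell viability.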

[7] = target: Vitamin D3 receptor (Homo sapiens) (UniProt P11473); assay: qHTS assay to identify small molecule agonists of the vitamin D receptor (VDR) signaling pathway (AID 743222; calls by dose curve)
Procedure, shortened: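 Beta-lactamase reporter readout (LiveBLAzer B/G FRET, 2 h RT) in VDR-bla cells after 16 h compound treatment at 37C, 5% CO2; cells pre-incubated 4 h before pin transfer of DMSO solutions.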

[8] = target: Vitamin D3 receptor (Homo sapiens) (UniProt P11473); assay: qHTS assay to identify small molecule antagonists of the vitamin D receptor (VDR) signaling pathway (AID 743223; active = well fitted inhibition curve with a large enough effect in the signal ratio in the repeat runs, not every such curve was filed as active; the % refers to the signal ratio)
Procedure, shortened: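 Reporter line VDR-bla; stimulus 1alpha,25-(OH)2 vitamin D3, 3 nM final; compound co-addition, 16 h 37C/5% CO2; LiveBLAzer B/G substrate 2 h RT; fluorescence intensity.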

[9] = qHTS assay to identify small molecule agonists of the vitamin D receptor (VDR) signaling pathway - cell viability counter screen (AID 743224); note: nearly all actives have a fitted effect of over 50% in size; note: potency is the fitted concentration of half-maximal effect
Procedure, shortened: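 Cytotoxicity counter screen: VDR-bla cells, 16 h compound exposure at 37C, 5% CO2; CellTiter-Glo luminescence, 30 min RT, same wells as bla read.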

[10] = qHTS assay to identify small molecule antagonists of the vitamin D receptor (VDR) signaling pathway - cell viability counter screen (AID 743225); note: nearly all actives have a fitted effect of over 50% in size; note: potency is the fitted concentration of half-maximal effect
Procedure, shortened: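 Parallel cytotoxicity test: VDR-UAS-bla HEK 293T, 3 nM (final) 1-alpha,25-dihydroxyvitamin D3 with test compound, 16 h, 37C. Endpoint is CellTiter-Glo luminescence in the same wells.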

[11] = qHTS assay to identify small molecule agonists of the NFkB signaling pathway (AID 1159509; active = well fitted curve in the direction sought with a large enough effect in the signal ratio in the repeat runs, not every such curve was filed as active; the % refers to the signal ratio; note: series mostly up to about 61 µM)
Procedure, shortened: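 Readout: FRET fluorescence, 405 nm excitation, 460/530 nm emission; beta-lactamase expression disrupts FRET. Cells: ME-180 stably carrying NF-kB-driven bla reporter. Compound exposure 5 hr, 37 C, 5% CO2.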

[12] = qHTS assay to identify small molecule agonists of the NFkB signaling pathway - cell viability counter screen (AID 1159515; calls by dose curve; note: nearly all actives have a fitted effect of over 55% in size; note: potency is the fitted concentration of half-maximal effect)
Procedure, shortened: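 ME-180 NFkB-bla cells, 2,000/well; overnight attach; compound 5 hr, 37 C/5% CO2; LiveBLAzer substrate 1.5 hr RT; then CellTiter-Glo in same wells, 30 min RT, luminescence read.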

[13] = qHTS assay to identify small molecule agonists of the endoplasmic reticulum stress response signaling pathway (AID 1159516; active = well fitted activation curve with a large enough effect in the signal ratio in the repeat runs, not every such curve was filed as active; the % refers to the signal ratio)
Procedure, shortened: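 HeLa ESRE-bla reporter line; cpd 5 h, 37 C/5% CO2; LiveBLAzer B/G FRET substrate 2 h RT; ex 405, em 460/530 nm.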

[14] = qHTS assay to identify small molecule agonists of the endoplasmic reticulum stress response signaling pathway - cell viability counter screen (AID 1159517; calls by dose curve; note: nearly all actives have a fitted effect of over 50% in size; note: potency is the fitted concentration of half-maximal effect)
Procedure, shortened: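 After overnight attachment, ESRE-bla HeLa cells were treated with Tox21 library compounds for 5 hr. CellTiter-Glo luminescence, read 30 min post-addition at room temperature, reported viability.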

[15] = qHTS assay to identify small molecule antagonists of the retinoid-related orphan receptor gamma (ROR-gamma) signaling pathway - cell viability counter screen (AID 1159520); note: nearly all actives have a fitted effect of over 50% in size; note: potency is the fitted concentration of half-maximal effect
Procedure, shortened: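 Cytotoxicity was read from cellular ATP (CellTiter-Glo luminescence) after 16 hr at 37 C with 1 uM doxycycline induction. The inducer was added 2 hr after compound transfer to Tet-on ROR gamma CHO cells.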

[16] = target: Nuclear receptor ROR-gamma (Homo sapiens) (UniProt P51449); assay: qHTS assay to identify small molecule antagonists of the retinoid-related orphan receptor gamma (ROR-gamma) signaling pathway (AID 1159521; note: nearly all actives have a fitted effect of over 50% in size; note: potency is the fitted concentration of half-maximal effect)
Procedure, shortened: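 Decreased RORE-driven luciferase luminescence indicates antagonism. Tet-on RORγ CHO cells received compound, then 1 uM final doxycycline 2 h later; signal read after 16 h incubation.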

[17] = qHTS assay to identify small molecule agonists of the AP-1 signaling pathway - cell viability counter screen (AID 1159525; calls by dose curve; note: nearly all actives have a fitted effect of over 55% in size)
Procedure, shortened: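 Intracellular ATP by Cell Titer Glo luminescence (30 min, RT) in the same ME-180 AP-1-bla wells after the 5 h compound exposure at 37 °C. Normalised to tetra n-octyl ammonium bromide and DMSO controls.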

[18] = qHTS assay to identify small molecule agonists of the AP-1 signaling pathway (AID 1159526; calls by dose curve)
[19] = target: Peroxisome proliferator-activated receptor delta (Homo sapiens) (UniProt Q03181); assay: qHTS assay to identify small molecule agonists of the peroxisome proliferator-activated receptor delta (PPARd) signaling pathway (AID 743212; calls by dose curve; note: potency is the fitted concentration of half-maximal effect)
Procedure, shortened: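 Steps: seed PPARd-bla HEK293H cells; incubate 5 h, 37 C, 5% CO2; add compounds in DMSO; incubate, 37 C; add LiveBLAzer B/G FRET substrate; hold 2 h at room temperature; measure fluorescence.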

[20] = target: Peroxisome proliferator-activated receptor delta (Homo sapiens) (UniProt Q03181); assay: qHTS assay to identify small molecule antagonists of the peroxisome proliferator-activated receptor delta (PPARd) signaling pathway (AID 743215; active = well fitted inhibition curve with a large enough effect in the signal ratio in the repeat runs, not every such curve was filed as active; the % refers to the signal ratio;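 note: cells stimulated with agonist L165041 at 300 nM final during compound exposure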; note: potency is the fitted concentration of half-maximal effect)
Procedure, shortened: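 HEK293H GeneBLAzer PPARd UAS-bla reporter cells; cpd + L165041 300 nM final, 17 h 37 C; LiveBLAzer B/G FRET substrate 2 h RT; fluorescence intensity read-out. Antagonist mode.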

Measured: Potency

Sequence of Bile acid receptor (Homo sapiens) (Q96RI1 whole entry, looked up): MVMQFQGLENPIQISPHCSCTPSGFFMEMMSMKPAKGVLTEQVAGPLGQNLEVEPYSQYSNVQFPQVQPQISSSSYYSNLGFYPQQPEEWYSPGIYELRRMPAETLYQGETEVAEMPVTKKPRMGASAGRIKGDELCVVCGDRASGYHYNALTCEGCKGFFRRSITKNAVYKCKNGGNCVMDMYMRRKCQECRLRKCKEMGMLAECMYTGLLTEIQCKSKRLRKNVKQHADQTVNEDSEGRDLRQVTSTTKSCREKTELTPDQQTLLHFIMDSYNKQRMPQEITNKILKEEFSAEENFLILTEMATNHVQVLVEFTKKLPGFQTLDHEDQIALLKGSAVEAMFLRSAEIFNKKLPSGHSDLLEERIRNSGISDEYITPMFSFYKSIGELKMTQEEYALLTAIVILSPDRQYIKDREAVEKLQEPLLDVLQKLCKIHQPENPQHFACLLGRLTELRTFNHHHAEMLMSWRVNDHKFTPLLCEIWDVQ
Sequence of Peroxisome proliferator-activated receptor delta (Homo sapiens) (Q03181 whole entry, looked up): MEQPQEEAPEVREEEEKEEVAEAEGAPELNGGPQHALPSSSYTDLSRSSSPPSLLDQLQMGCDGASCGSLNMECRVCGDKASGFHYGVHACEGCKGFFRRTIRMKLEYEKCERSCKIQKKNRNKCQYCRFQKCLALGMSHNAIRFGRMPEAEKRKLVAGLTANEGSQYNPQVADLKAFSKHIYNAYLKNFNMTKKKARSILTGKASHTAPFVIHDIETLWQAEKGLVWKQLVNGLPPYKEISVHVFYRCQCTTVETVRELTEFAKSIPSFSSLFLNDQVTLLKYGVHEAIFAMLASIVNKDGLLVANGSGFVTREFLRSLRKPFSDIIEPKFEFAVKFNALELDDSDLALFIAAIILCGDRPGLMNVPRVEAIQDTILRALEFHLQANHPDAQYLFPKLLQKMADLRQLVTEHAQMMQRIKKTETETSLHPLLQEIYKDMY
Sequence of Vitamin D3 receptor (Homo sapiens) (P11473 whole entry, looked up): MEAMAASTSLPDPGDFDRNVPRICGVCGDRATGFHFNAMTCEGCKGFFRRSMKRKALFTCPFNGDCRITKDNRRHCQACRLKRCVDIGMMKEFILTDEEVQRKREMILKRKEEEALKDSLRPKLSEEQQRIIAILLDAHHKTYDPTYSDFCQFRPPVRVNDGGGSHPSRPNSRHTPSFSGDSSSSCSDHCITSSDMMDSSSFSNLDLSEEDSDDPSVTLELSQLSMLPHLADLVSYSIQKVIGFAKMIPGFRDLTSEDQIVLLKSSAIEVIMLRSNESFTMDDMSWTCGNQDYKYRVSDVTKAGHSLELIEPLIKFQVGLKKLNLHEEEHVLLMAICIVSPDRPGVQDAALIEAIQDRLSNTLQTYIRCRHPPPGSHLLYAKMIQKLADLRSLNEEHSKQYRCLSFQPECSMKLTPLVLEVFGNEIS

CCC(C)(C)c1ccc(O)cc1
49.5 µM (active) and inactive: [1]
not listed: [19] | [20]
inactive: all other assays above

c1ccc(NNc2ccccc2)cc1
not listed: [20]
inactive: all other assays above

C1=Cc2cccc3cccc1c23
not listed: [3] | [5] | [20]
inactive: all other assays above

Oc1cc(Cl)ccc1Cl
not listed: [3] | [5]
inactive: all other assays above

C=CCN(CC=C)C(=O)C(Cl)Cl
not listed: [3] | [5]
inactive: all other assays above

Cc1cc(Cl)ccc1OCCCC(=O)O
not listed: [20]
inactive: all other assays above

CCC(C)c1cc([N+](=O)[O-])cc([N+](=O)[O-])c1O (stereo unspecified)
inactive and 7.7 µM (active): [16]
not listed: [19] | [20]
inactive: all other assays above

O=C(O)C(F)(F)C(F)(F)C(F)(F)C(F)(F)C(F)(F)C(F)(F)C(F)(F)F
active: [19] 19.4 µM
not listed: [3] | [5] | [10] | [20]
inactive: all other assays above

O=C(Nc1ccc(Br)cc1)c1cc(Br)cc(Br)c1O
active: [1] 6.14 µM and 2.45 µM and 8.41 µM | [2] 1.55 µM | [20] 6.89 µM | [4] 3.45 µM and 1.55 µM and 7.5 µM | [6] 9.74 µM and 2.45 µM and 13.3 µM | [9] 1.73 µM and 2.19 µM and 8.41 µM | [10] 1.95 µM | [12] 13.8 µM and 49 µM | [14] 8.68 µM and 1.95 µM and 5.35 µM | [15] 27.2 µM and 17.2 µM
inactive: [19] | [7] | [8] | [11] | [17] | [18]

CCCCCCCCC(=O)NCc1ccc(O)c(OC)c1
not listed: [3] | [5] | [13] | [16]
inactive: all other assays above

c1cc(OCC2CO2)ccc1Cc1ccc(OCC2CO2)cc1 (stereo unspecified)
not listed: [7] | [8] | [13] | [16] | [18] | [19] | [20]
inactive: all other assays above

C=CCc1ccc2c(c1)OCO2
not listed: [3] | [5] | [16] | [19] | [20]
inactive: all other assays above

C[C@]12CCC(=O)C[C@@H]1CC[C@@H]1[C@@H]2CC[C@]2(C)[C@@H](O)CC[C@@H]12
inactive: [1] | [4] | [9] | [10] | [11] | [12] | [13] | [14] | [15] | [17]

CNC(=O)Oc1cccc2c1OC(C)(C)O2
not listed: [8] | [16] | [19] | [20]
inactive: all other assays above

CC(C)N(C(=O)SCC(Cl)=C(Cl)Cl)C(C)C
not listed: [9] | [13] | [18]
inactive: all other assays above

Oc1cc(Cl)c(Cl)cc1Cl
not listed: [3] | [5] | [7] | [8] | [16] | [19] | [20]
inactive: all other assays above

Oc1c(Cl)c(Cl)c(Cl)c(Cl)c1Cl
not listed: [2] | [3] | [4] | [9] | [13] | [16] | [19] | [20]
inactive: all other assays above
